Records with an inconclusive call do not appear. Active and inactive are the calls of the source. Calls follow the shape of the dose curve; as a rule, active = well fitted inhibition curve with a large enough effect; inconclusive = small, poorly fitted or top-dose-only effect; inactive = no such curve, though single readings can be large or run the other way.

The nature of this assay: Counterscreen for APE1 Inhibitors: Fluorescent Dye Displacement Validation Assay (AID 1707). The following applies: fluorescent dye displacement from DNA; series mostly up to 57.1 µM. The text has this:
In order to distinguish true inhibitors of DNA-processing enzymes from promiscuous DNA-binding compounds among screening assay hits, we developed a homogeneous and miniaturized assay based on fluorescent dye displacement test as originally described by Tse and Boger (Accounts of Chemical Research (2004) 37: 61-69). The assay is based on the strong enhancement of fluorescence when Thiazole Orange (ThO) binds to double-stranded DNA: conversely, in the presence of a DNA-binding compound, Thiazole Orange is displaced from the DNA and its fluorescence is reduced.
Buffer. 50 mM Tris-HCl (pH7.5) containing 50mM NaCl, 2 mM MgCl2, and 0.01% Tween-20.
Buffer containing 250 nM ThO in columns 3 and 4 as negative control (no dsDNA).
Reaction mixture: 250 nM ThO and 50 nM dsDNA at final concentration dispensed throughout the plate: in columns 1, 2, 5-48. Column 1 is neutral (100% activity).
5''TAMRA- TC ACC FTC GTA CGA CTC
3'' AG TGG GAG CAT GCT GAG
where F denotes tetrahydrofuran.
Control: Pintool transfer of control compound WB64 (W4761, Sigma-Aldrich) to column 2 of all assay plates as a two-fold 16-point dilution in duplicate (concentration range 5.75 uM - 0.175 nM).
Four uL of reaction mixtures were dispensed to 1536-well Greiner black solid bottom plates. Compounds (23 nL) were transferred […] in order to measure the endpoint fluorescence using 480 nm excitation and 540 nm emission fluorescence protocol.
For `CC(C)(Sc1ccc(CCN(CCCCC2CCCCC2)C(=O)NC2CCCCC2)cc1)C(=O)O`, the compound was called inactive.

For `Cc1ccccc1C(OCCN(C)C)c1ccccc1` (stereo not given), the compound was called inactive.

In the case of `O=c1[nH]cnc2[nH]ncc12`, the compound was called inactive.

Take `NCCCC(N)(C(=O)O)C(F)F` (stereo not given): the call was inactive.

`Cc1oncc1C(=O)Nc1ccc(C(F)(F)F)cc1`: the compound was classed as inactive.

Consider `Nc1ccc(S(=O)(=O)Nc2ccnn2-c2ccccc2)cc1`, for which the compound was called inactive.

Take `CC(C[N+](C)(C)C)OC(N)=O` (stereo not given): the call was inactive.

On to `NC(=O)c1cnccn1`, for which the compound was called inactive.

With `Oc1ccc(C2CNCCc3c2cc(O)c(O)c3Cl)cc1` (stereo not given), the result was inactive.

As to `O=C1CCC(N2C(=O)c3ccccc3C2=O)C(=O)N1` (stereo not given), the result was inactive.

For `CN1CCN(CCCN2c3ccccc3Sc3ccc(C(F)(F)F)cc32)CC1`, the outcome was inactive.

In the case of `CC(C)C[C@H](NC(=O)[C@@H](O)[C@H](N)Cc1ccccc1)C(=O)O`, the compound was classed as inactive.

Regarding `CCC(C)N(C)C(=O)c1cc2ccccc2c(-c2ccccc2Cl)n1` (stereo not given), the compound was classed as inactive.

Turning to `CC(C)(C)NCC(O)c1ccc(O)c(CO)c1` (stereo not given), the compound was called inactive.

Turning to `N[C@@H]1CONC1=O`, the compound was classed as inactive.

Regarding `Cc1[nH]c(=O)c(C#N)cc1-c1ccncc1`, the compound was called inactive.

For `Nc1nc2c(ncn2COCCO)c(=O)[nH]1`, the call was inactive.

Turning to `CC(=O)Oc1ccccc1C(=O)O`, the call was inactive.

Regarding `NNCCc1ccccc1`, the compound was classed as inactive.

In the case of `Nc1nc2ccc(OC(F)(F)F)cc2s1`, the outcome was inactive.

Take `CCCC(CCC)C(=O)O`: the call was inactive.

Consider `Cc1ccc(N(CC2=NCCN2)c2cccc(O)c2)cc1`, for which the compound was called inactive.

In the case of `Cn1cnc([N+](=O)[O-])c1Sc1ncnc2nc[nH]c12`, the compound was classed as inactive.

As for `O=C1CCc2cc(OCCCCc3nnnn3C3CCCCC3)ccc2N1`, the compound was classed as inactive.

For `c1ccc([C@H]2CN3CCSC3=N2)cc1`, the compound was called inactive.

Turning to `NS(=O)(=O)c1cc2c(cc1Cl)NC=NS2(=O)=O`, the result was inactive.

In the case of `CCOC(=O)C1=C[C@]2(CC)CCCN3CCc4c(n1c1ccccc41)[C@@H]32`, the compound was called inactive.

As to `NCCc1ccc(O)c(O)c1`, the outcome was inactive.

Take `O=NN(CCCl)C(=O)NCCCl`: the compound was called inactive.

In the case of `CCN(CC)CCCC(C)Nc1ccnc2cc(Cl)ccc12` (stereo not given), the compound was called inactive.

Turning to `O=c1n(CCCN2CCN(c3cccc(Cl)c3)CC2)nc2ccccn12`, the result was inactive.

On to `C1COC(NC(C2CC2)C2CC2)=N1`, for which the result was inactive.

On to `CCOC(=O)N1CCC(=C2c3ccc(Cl)cc3CCc3cccnc32)CC1`, for which the compound was called inactive.

As for `NC[C@H](O)c1ccc(O)c(O)c1`, the result was inactive.

Regarding `CC(C)NCC(O)COc1ccc(COCCOC(C)C)cc1` (stereo not given), the result was inactive.

Take `Clc1cccc(Cl)c1NC1=NCCN1`: the compound was called inactive.

Regarding `Cc1cn[nH]c1`, the result was inactive.

Turning to `CNC[C@H](O)c1cccc(O)c1`, the call was inactive.

With `Cc1[nH]c(=O)c(C#N)cc1-c1ccc2nccn2c1`, the compound was called inactive.

For `OC(CN1CCC(Cc2ccc(F)cc2)CC1)c1ccc(Cl)cc1` (stereo not given), the outcome was inactive.
